Measured values as given in paper PMC7862700, “An all-to-all approach to the identification of sequence-specific readers for epigenetic DNA modifications on cytosine”.

Legend:
Assay in all cases: DAPPL (digital affinity profiling via proximity ligation, sequencing); 10 mM Tris-HCl pH 7.5, 50 mM NaCl, 1 mM DTT, 4% glycerol, room temperature, 30 min; GST-TFs on glutathione beads, 16-mer random dsDNA library, 0.1% formaldehyde crosslink after washing; high values mean tight binding
FEV = target: T1, FEV (Homo sapiens, UniProt Q99581 1-238); conditions: protein: recombinant; tags: N-terminal GST; dsDNA, one strand shown
T1 sequence: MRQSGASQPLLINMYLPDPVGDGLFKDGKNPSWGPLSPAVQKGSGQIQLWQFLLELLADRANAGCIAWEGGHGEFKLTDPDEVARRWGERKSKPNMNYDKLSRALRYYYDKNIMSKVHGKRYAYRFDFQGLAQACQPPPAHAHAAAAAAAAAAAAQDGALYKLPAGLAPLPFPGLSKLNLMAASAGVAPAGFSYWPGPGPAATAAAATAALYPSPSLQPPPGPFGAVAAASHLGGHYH
In short: (§1)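 The binding signal reported is, for every hexamer, its read frequency for a factor over its read frequency for the tag-only sample. Reads came from pools of yeast-expressed, GST-fused human transcription factors on glutathione beads, barcoded with DNA and mixed with that sample, which were incubated with 200 nmole of a random double-stranded 16-mer DNA library in Tris/NaCl/DTT/glycerol buffer at room temperature for 30 min. After washing, the pools were crosslinked with 0.1% formaldehyde, proximity-ligated with BsaI/T4 ligase for 1 h at 37 °C, PCR-amplified and sequenced on an Illumina NextSeq500.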

ETV5 = ETV5 (Homo sapiens, UniProt P41161 1-510); conditions: protein: recombinant; tags: N-terminal GST; dsDNA, one strand shown
ETV5, sequence (P41161 whole entry): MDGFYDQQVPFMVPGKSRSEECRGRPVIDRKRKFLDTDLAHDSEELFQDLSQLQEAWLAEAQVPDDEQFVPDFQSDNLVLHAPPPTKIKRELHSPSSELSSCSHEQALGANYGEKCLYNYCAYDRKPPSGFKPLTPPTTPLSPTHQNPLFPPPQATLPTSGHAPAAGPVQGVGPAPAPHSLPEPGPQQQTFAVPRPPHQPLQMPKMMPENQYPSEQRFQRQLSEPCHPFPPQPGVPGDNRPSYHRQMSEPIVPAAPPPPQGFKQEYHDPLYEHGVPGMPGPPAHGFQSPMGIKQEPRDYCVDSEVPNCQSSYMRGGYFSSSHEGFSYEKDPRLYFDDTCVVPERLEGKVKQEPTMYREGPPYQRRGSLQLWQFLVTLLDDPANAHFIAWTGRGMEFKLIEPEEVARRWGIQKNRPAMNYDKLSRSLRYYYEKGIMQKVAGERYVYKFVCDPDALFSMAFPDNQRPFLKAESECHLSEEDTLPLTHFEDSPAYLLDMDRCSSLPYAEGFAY
In short: as §1

HSF1 = HSF1 (Homo sapiens, UniProt Q00613 1-529); conditions: protein: recombinant; tags: N-terminal GST; chain copies: 3; dsDNA, one strand shown
HSF1, sequence (Q00613 whole entry): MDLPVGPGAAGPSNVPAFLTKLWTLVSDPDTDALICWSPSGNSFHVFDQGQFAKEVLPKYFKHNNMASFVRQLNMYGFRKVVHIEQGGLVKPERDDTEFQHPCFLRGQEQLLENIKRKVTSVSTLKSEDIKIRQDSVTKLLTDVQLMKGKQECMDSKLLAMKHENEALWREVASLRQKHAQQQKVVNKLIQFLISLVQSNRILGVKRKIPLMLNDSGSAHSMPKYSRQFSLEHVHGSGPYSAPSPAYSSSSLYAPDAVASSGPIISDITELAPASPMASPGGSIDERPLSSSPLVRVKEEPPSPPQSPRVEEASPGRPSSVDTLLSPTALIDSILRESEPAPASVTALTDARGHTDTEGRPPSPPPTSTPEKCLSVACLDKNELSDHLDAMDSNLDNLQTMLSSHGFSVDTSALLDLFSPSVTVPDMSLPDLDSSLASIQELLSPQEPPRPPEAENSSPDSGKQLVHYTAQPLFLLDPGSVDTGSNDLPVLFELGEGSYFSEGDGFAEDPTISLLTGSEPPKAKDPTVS
In short: as §1

SPIC = target: T2, SPIC (Homo sapiens, UniProt Q8N5J4 1-248); conditions: protein: recombinant; tags: N-terminal GST; dsDNA, one strand shown
T2 sequence: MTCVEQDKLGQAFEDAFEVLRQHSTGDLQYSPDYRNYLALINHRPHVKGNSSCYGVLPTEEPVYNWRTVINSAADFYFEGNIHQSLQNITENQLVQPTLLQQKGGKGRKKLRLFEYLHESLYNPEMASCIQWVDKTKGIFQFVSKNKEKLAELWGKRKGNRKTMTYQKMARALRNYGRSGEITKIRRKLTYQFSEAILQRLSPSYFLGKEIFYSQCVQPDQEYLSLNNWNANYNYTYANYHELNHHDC
In short: as §1

ELF4 = ELF4 (Homo sapiens, UniProt Q99607 1-663); conditions: protein: recombinant; tags: N-terminal GST; dsDNA, one strand shown
ELF4, sequence (Q99607 whole entry): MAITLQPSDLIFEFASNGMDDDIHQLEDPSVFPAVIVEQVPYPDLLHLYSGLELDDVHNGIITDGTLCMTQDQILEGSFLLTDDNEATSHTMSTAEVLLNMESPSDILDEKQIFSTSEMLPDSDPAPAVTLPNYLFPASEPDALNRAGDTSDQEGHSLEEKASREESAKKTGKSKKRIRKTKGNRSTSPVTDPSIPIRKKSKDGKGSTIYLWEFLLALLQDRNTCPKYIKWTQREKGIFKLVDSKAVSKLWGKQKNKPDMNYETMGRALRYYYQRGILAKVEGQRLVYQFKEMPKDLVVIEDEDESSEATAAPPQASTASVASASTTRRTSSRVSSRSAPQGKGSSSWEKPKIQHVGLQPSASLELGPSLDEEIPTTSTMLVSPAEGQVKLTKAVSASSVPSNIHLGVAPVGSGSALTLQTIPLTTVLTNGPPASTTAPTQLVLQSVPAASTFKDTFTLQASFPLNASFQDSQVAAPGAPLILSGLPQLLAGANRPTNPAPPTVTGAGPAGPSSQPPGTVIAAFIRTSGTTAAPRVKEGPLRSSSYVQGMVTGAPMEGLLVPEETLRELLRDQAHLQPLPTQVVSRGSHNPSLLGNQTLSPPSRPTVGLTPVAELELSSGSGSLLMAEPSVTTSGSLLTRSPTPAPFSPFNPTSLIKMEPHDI
In short: as §1

ELK4 = target: T3, ELK4 (Homo sapiens, UniProt P28324-2 1-405); conditions: protein: recombinant; tags: N-terminal GST; dsDNA, one strand shown
T3 sequence: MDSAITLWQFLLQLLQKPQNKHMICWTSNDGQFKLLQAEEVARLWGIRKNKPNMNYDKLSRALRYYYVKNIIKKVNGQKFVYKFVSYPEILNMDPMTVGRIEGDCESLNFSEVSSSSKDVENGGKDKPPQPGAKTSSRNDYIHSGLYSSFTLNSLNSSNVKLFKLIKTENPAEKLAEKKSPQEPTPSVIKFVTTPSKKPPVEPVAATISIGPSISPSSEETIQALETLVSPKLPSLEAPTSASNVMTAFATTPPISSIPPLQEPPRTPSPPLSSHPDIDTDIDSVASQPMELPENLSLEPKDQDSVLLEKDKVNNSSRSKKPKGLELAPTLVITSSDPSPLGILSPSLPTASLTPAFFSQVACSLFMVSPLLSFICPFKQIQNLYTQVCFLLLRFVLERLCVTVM
In short: as §1

CRX = CRX (Homo sapiens, UniProt O43186 1-299); conditions: protein: recombinant; tags: N-terminal GST; dsDNA, one strand shown
CRX, sequence (O43186 whole entry): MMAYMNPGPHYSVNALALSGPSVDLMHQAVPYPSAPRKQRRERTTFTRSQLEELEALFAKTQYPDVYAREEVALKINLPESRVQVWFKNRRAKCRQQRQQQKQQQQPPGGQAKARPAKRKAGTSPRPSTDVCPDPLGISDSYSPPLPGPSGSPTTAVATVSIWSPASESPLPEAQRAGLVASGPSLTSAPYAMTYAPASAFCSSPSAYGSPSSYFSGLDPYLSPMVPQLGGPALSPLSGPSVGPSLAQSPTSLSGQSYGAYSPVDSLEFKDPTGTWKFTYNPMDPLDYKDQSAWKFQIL
In short: as §1

ETV1 = ETV1 (Homo sapiens, UniProt P50549 1-477); conditions: protein: recombinant; tags: N-terminal GST; dsDNA, one strand shown
ETV1, sequence (P50549 whole entry): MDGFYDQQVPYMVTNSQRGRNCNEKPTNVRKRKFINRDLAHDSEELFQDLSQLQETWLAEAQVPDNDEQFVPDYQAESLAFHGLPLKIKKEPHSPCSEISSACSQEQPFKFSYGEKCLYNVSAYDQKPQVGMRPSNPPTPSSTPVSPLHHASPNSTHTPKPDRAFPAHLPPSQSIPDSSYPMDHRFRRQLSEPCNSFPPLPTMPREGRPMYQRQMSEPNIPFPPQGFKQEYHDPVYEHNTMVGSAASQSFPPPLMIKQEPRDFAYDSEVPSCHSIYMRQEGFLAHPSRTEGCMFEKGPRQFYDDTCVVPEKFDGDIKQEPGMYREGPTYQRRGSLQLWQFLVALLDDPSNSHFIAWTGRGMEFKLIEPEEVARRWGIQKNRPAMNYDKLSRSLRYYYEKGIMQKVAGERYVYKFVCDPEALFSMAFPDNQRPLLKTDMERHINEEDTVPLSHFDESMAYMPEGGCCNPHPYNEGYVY
In short: as §1

ERF = target: T4, ERF (Homo sapiens, UniProt P50548 1-548); conditions: protein: recombinant; tags: N-terminal GST; dsDNA, one strand shown
T4 sequence: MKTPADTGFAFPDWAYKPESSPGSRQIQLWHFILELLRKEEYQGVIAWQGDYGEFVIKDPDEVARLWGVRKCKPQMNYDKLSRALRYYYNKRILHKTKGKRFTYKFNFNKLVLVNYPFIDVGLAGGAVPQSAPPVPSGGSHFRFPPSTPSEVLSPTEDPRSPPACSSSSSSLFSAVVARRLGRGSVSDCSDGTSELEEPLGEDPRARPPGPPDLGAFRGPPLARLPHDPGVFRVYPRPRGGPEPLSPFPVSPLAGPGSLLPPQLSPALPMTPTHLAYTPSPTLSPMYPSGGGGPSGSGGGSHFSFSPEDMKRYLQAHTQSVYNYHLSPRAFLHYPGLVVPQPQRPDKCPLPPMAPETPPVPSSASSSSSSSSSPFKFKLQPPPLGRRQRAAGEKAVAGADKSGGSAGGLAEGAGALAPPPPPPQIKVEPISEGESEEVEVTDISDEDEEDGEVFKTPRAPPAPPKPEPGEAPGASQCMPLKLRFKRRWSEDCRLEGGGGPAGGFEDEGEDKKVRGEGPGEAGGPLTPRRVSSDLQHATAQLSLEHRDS
In short: as §1

ETV3L = target: T5, ETV3L (Homo sapiens, UniProt Q6ZN32 1-361); conditions: protein: recombinant; tags: N-terminal GST; dsDNA, one strand shown
T5 sequence: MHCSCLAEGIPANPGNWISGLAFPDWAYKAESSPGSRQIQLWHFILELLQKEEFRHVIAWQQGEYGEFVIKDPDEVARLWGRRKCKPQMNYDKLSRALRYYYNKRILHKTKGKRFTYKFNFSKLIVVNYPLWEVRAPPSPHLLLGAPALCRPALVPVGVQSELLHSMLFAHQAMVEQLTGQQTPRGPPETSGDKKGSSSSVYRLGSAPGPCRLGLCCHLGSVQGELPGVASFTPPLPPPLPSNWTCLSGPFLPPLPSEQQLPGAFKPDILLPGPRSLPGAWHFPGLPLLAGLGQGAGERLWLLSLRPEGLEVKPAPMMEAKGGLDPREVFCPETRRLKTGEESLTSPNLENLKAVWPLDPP
In short: as §1

ETS2 = target: T6, ETS2 (Homo sapiens, UniProt P15036 1-469); conditions: protein: recombinant; tags: N-terminal GST; dsDNA, one strand shown
T6 sequence: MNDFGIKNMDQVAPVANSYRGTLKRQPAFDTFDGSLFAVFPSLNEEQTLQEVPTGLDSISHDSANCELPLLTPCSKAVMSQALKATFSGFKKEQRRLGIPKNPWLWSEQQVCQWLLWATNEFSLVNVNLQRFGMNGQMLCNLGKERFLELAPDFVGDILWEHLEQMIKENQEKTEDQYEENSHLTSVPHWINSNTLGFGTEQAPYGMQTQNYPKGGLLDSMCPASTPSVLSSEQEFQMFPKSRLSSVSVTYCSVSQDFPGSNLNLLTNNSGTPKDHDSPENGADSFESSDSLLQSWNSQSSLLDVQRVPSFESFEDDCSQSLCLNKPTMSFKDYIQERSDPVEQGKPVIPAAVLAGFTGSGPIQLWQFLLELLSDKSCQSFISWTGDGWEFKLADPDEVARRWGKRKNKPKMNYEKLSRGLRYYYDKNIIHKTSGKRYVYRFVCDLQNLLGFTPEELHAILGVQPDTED
In short: as §1

ETV7 = target: T7, ETV7 (Homo sapiens, UniProt Q9Y603 1-341); conditions: protein: recombinant; tags: N-terminal GST; dsDNA, one strand shown
T7 sequence: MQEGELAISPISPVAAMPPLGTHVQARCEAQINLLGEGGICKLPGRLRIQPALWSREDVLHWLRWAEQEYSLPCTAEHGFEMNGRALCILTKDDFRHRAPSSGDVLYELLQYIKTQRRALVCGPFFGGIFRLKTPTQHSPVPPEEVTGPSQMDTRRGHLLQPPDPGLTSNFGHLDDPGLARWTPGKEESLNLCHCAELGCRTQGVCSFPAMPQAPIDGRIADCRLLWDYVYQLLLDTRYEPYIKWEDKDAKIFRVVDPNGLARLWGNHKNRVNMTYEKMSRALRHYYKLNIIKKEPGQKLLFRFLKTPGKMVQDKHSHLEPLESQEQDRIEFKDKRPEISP
In short: as §1

ELF5 = target: T8, ELF5 (Homo sapiens, UniProt Q9UKW6-2 1-255); conditions: protein: recombinant; tags: N-terminal GST; dsDNA, one strand shown
T8 sequence: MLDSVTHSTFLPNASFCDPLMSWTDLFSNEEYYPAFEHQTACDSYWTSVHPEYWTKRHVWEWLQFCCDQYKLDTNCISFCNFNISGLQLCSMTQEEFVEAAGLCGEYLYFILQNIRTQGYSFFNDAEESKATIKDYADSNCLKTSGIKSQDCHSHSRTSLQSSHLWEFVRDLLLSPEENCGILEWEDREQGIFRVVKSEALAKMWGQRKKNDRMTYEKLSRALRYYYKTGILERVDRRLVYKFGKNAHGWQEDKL
In short: as §1

ETV3 = target: T9, ETV3 (Homo sapiens, UniProt P41162-2 1-143); conditions: protein: recombinant; tags: N-terminal GST; dsDNA, one strand shown
T9 sequence: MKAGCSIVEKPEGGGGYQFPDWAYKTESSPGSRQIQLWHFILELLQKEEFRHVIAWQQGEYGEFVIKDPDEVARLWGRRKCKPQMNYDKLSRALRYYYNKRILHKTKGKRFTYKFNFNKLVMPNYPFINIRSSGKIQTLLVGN
In short: as §1

ETV6 = ETV6 (Homo sapiens, UniProt P41212 1-452); conditions: protein: recombinant; tags: N-terminal GST; dsDNA, one strand shown
ETV6, sequence (P41212 whole entry): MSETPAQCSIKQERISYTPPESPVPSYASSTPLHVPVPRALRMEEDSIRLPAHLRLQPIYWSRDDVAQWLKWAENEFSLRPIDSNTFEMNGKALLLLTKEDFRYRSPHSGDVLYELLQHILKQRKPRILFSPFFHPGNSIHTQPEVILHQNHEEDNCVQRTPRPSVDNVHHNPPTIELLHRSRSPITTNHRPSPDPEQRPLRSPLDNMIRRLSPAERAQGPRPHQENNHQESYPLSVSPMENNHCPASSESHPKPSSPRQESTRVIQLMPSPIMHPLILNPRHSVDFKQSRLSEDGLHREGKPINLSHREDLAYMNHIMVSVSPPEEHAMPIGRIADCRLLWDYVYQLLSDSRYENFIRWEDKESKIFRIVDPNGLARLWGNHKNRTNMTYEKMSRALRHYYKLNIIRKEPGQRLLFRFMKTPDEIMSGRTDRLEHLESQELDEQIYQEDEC
In short: as §1

SPDEF = target: T10, SPDEF (Homo sapiens, UniProt O95238 1-335); conditions: protein: recombinant; tags: N-terminal GST; dsDNA, one strand shown
T10 sequence: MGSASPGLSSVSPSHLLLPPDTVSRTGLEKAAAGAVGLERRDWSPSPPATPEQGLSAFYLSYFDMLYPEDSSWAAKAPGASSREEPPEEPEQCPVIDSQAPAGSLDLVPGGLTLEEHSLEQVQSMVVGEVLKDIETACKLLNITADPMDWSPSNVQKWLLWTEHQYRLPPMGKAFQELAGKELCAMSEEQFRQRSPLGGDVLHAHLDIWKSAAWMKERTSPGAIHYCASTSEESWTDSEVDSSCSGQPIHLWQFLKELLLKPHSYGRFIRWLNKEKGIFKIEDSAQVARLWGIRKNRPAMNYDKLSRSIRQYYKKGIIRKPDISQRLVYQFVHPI
In short: as §1

TGATCG
binding signal (FEV): 1.01 fold enrichment (6-mer frequency, TF over GST control) | binding signal (ETV5): 1.03 fold enrichment (6-mer frequency, TF over GST control) | binding signal (HSF1): 1.18 fold enrichment (6-mer frequency, TF over GST control) | binding signal (SPIC): 1.11 fold enrichment (6-mer frequency, TF over GST control) | binding signal (ELF4): 1.05 fold enrichment (6-mer frequency, TF over GST control) | binding signal (ELK4): 1.13 fold enrichment (6-mer frequency, TF over GST control) | binding signal (CRX): 1.21 fold enrichment (6-mer frequency, TF over GST control) | binding signal (ETV1): 1.09 fold enrichment (6-mer frequency, TF over GST control) | binding signal (ERF): 1.24 fold enrichment (6-mer frequency, TF over GST control) | binding signal (ETV3L): 1.09 fold enrichment (6-mer frequency, TF over GST control) | binding signal (ETS2): 1.03 fold enrichment (6-mer frequency, TF over GST control) | binding signal (ETV7): 1.03 fold enrichment (6-mer frequency, TF over GST control) | binding signal (ELF5): 1.04 fold enrichment (6-mer frequency, TF over GST control) | binding signal (ETV3): 1.11 fold enrichment (6-mer frequency, TF over GST control) | binding signal (ETV6): 1.12 fold enrichment (6-mer frequency, TF over GST control)

TAACTC
binding signal (FEV): 1.1 fold enrichment (6-mer frequency, TF over GST control) | binding signal (ETV5): 1.21 fold enrichment (6-mer frequency, TF over GST control) | binding signal (HSF1): 1.34 fold enrichment (6-mer frequency, TF over GST control) | binding signal (SPIC): 1.25 fold enrichment (6-mer frequency, TF over GST control) | binding signal (ELF4): 1.29 fold enrichment (6-mer frequency, TF over GST control) | binding signal (ELK4): 1.34 fold enrichment (6-mer frequency, TF over GST control) | binding signal (CRX): 1.58 fold enrichment (6-mer frequency, TF over GST control) | binding signal (ETV1): 1.23 fold enrichment (6-mer frequency, TF over GST control) | binding signal (ERF): 1.29 fold enrichment (6-mer frequency, TF over GST control) | binding signal (ETV3L): 1.12 fold enrichment (6-mer frequency, TF over GST control) | binding signal (ETS2): 1.25 fold enrichment (6-mer frequency, TF over GST control) | binding signal (SPDEF): 1.23 fold enrichment (6-mer frequency, TF over GST control) | binding signal (ETV7): 1.22 fold enrichment (6-mer frequency, TF over GST control) | binding signal (ELF5): 1.16 fold enrichment (6-mer frequency, TF over GST control) | binding signal (ETV3): 1.25 fold enrichment (6-mer frequency, TF over GST control) | binding signal (ETV6): 1.3 fold enrichment (6-mer frequency, TF over GST control)
